Structures can show the parent of a compound that is named as a salt.
Key:
Conditions in all cases: 20 µM; incubation time: 27 h, anaerobic, 37 °C;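 for the amine columns active = adjusted P below 0.05 in both replicates with a change the same way and a mean fold change under 0.8 or over 1.25; inactive = the rest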
[1] = tested on: Clostridium sporogenes DSM 1664; test: growth (OD595) fold change vs plate DMSO controls (fold change (ratio)); higher = more growth
Method in brief: (§1)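 To obtain OD, 595 nm absorbance readings were blank-subtracted, corrected for compound background using 20 µM compound solutions in water, and multiplied by a calibration factor of 5. They came from 96-well mGAM cultures grown anaerobically for 27 h at 37 °C and shaken before reading. Growth is the fold change relative to the median of plate DMSO controls. Two biological replicates were averaged, and fold changes above 1.5 were set to NA.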

[2] = tested on: Escherichia coli IAI1; test: as above
Method in brief: as §1

[3] = tested on: Klebsiella aerogenes DSM 30053; test: as above
Method in brief: as §1

[4] = tested on: Ruminococcus gnavus DSM 108212; test: as above
Method in brief: as §1

[5] = tested on: Klebsiella aerogenes DSM 30053; test: fold change of Histamine concentration vs plate DMSO controls (fold change (ratio)); higher = more amine produced, active = hit call of the paper (significant change in both replicates, either direction)
Method in brief: (§2)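 Each value is the fold change relative to DMSO-only wells on the same plate. Four gut bacterial strains were grown anaerobically in mGAM at 37 °C for 27 h in 80 µL wells, starting at OD 0.1 before a 1:1 dilution, with compounds at 20 µM final (sweeteners 50 µM). Whole cultures were extracted with cold acetonitrile/methanol containing 0.1% formic acid, centrifuged, and amines were quantified by LC–triple-quadrupole MS (dynamic MRM) against external calibration curves with within-batch drift correction. Values are means of 2 biological replicates.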

[6] = tested on: Clostridium sporogenes DSM 1664; test: fold change of Tryptamine concentration vs plate DMSO controls (fold change (ratio)); higher = more amine produced, active = hit call of the paper (significant change in both replicates, either direction)
Method in brief: as §2

[7] = tested on: Ruminococcus gnavus DSM 108212; test: as above
Method in brief: as §2

[8] = tested on: Escherichia coli IAI1; test: fold change of Putrescine concentration vs plate DMSO controls (fold change (ratio)); higher = more amine produced, active = hit call of the paper (significant change in both replicates, either direction)
Method in brief: as §2

[9] = tested on: Klebsiella aerogenes DSM 30053; test: as above
Method in brief: as §2

[10] = tested on: Escherichia coli IAI1; test: fold change of Cadaverine concentration vs plate DMSO controls (fold change (ratio)); higher = more amine produced, active = hit call of the paper (significant change in both replicates, either direction)
Method in brief: as §2

[11] = tested on: Klebsiella aerogenes DSM 30053; test: as above
Method in brief: as §2

[12] = tested on: Ruminococcus gnavus DSM 108212; test: fold change of 2-Phenylethylamine concentration vs plate DMSO controls (fold change (ratio)); higher = more amine produced, active = hit call of the paper (significant change in both replicates, either direction)
Method in brief: as §2

| Structure (SMILES) | growth [1] | growth [2] | growth [3] | growth [4] | fold change of Histamine concentration [5] | fold change of Tryptamine concentration [6] | fold change of Tryptamine concentration [7] | fold change of Putrescine concentration [8] | fold change of Putrescine concentration [9] | fold change of Cadaverine concentration [10] | fold change of Cadaverine concentration [11] | fold change of 2-Phenylethylamine concentration [12] |
| --- | --- | --- | --- | --- | --- | --- | --- | --- | --- | --- | --- | --- |
| O=P1(N(CCCl)CCCl)NCCCO1 (configuration not stated) [Cyclophosphamide] | 0.997 | 1.02 | 0.997 | 1.11 | 1.03 (inactive) | 0.997 (inactive) | 1.02 (inactive) | 1.01 (inactive) | 1.01 (inactive) | 1.02 (inactive) | 0.999 (inactive) | 1.03 (inactive) |
| CC1COC(Cn2cncn2)(c2ccc(Oc3ccc(Cl)cc3)cc2Cl)O1 (configuration not stated) | 1.16 | 1.02 | 1.01 | 1.13 | 1.01 (inactive) | 0.964 (inactive) | 0.934 (inactive) | 1.02 (inactive) | 0.996 (inactive) | 0.995 (inactive) | 0.995 (inactive) | 0.954 (inactive) |
| CCCN(CCC)N=O [NDPA (N-nitrosodipropylamine)] | 0.977 | 0.974 | 0.99 | 0.958 | 1.01 (inactive) | 1.03 (inactive) | 1.06 (inactive) | 0.969 (inactive) | 0.982 (inactive) | 0.874 (inactive) | 1.01 (inactive) | 1.07 (inactive) |
| O=C(O)c1nc(Cl)ccc1Cl | 0.915 | 1.09 | 1.01 | 0.95 | 1.01 (inactive) | 0.99 (inactive) | 0.915 (inactive) | 0.975 (inactive) | 0.98 (inactive) | 0.963 (inactive) | 0.983 (inactive) | 1.02 (inactive) |
| CNC(=O)CSP(=S)(OC)OC | 0.992 | 1.06 | 1 | 0.99 | 1.07 (inactive) | 1.01 (inactive) | 1.13 (inactive) | 0.998 (inactive) | 0.888 (inactive) | 1.01 (inactive) | 1.12 (inactive) | 1.43 (inactive) |
| c1cc2ccc3cccc4ccc(c1)c2c34 [Pyrene] | 1.01 | 0.96 | 0.997 | 0.936 | 0.993 (inactive) | 0.953 (inactive) | 1.03 (inactive) | 1.01 (inactive) | 1.05 (inactive) | 0.969 (inactive) | 1.03 (inactive) | 1 (inactive) |
| O=C1C2CC=CCC2C(=O)N1SC(Cl)(Cl)Cl (configuration not stated) | 0.923 | 1.04 | 0.972 | 0.931 | 1.02 (inactive) | 1.04 (inactive) | 1.04 (inactive) | 1 (inactive) | 0.956 (inactive) | 0.806 (inactive) | 0.999 (inactive) | 1.05 (inactive) |
| CN1C[C@H](C(=O)N[C@]2(C)O[C@@]3(O)[C@@H]4CCCN4C(=O)[C@H](Cc4ccccc4)N3C2=O)C[C@@H]2c3cccc4[nH]cc(c34)C[C@H]21 [Dihydroergotamine tartrate] | 1.2 | 1.13 | 1.1 | 0.827 | 0.89 (inactive) | 0.928 (inactive) | 0.982 (inactive) | 1.06 (inactive) | 0.984 (inactive) | 0.966 (inactive) | 1.01 (inactive) | 0.921 (inactive) |
| CS(=O)(=O)c1cc(C(F)(F)F)ccc1C(=O)c1cnoc1C1CC1 | 0.937 | 1.09 | 1.09 | 0.964 | 0.825 (inactive) | 0.986 (inactive) | 0.989 (inactive) | 0.958 (inactive) | 0.976 (inactive) | 0.905 (inactive) | 1.01 (inactive) | 1 (inactive) |
| C[C@]12CC[C@H](O)C[C@H]1CC[C@@H]1[C@@H]2CC[C@]2(C)[C@@H](C3=CC(=O)OC3)CC[C@]12O [Digitoxigenin] | 1.02 | 1.02 | 0.986 | 1 | 1.06 (inactive) | 1.05 (inactive) | 1.02 (inactive) | 1.03 (inactive) | 1.01 (inactive) | 1.01 (inactive) | 0.989 (inactive) | 1.03 (inactive) |
| CN(C)[C@@H]1C(=O)C(C(N)=O)=C(O)[C@@]2(O)C(=O)C3=C(O)c4c(O)cccc4[C@@](C)(O)[C@H]3[C@H](O)[C@@H]12 [Oxytetracycline dihydrate] | 0.0153 | 0.133 | 0.113 | 0.955 | 0.0509 (active) | 0.0182 (active) | 0.898 (inactive) | 0.279 (active) | 0.46 (active) | 0.113 (active) | 0.413 (active) | 0.92 (inactive) |
| CSc1nc(NC(C)C)nc(NC(C)C)n1 | 0.932 | 1.01 | 1.02 | 0.973 | 0.971 (inactive) | 0.943 (inactive) | 0.955 (inactive) | 0.946 (inactive) | 1.04 (inactive) | 1.01 (inactive) | 1.03 (inactive) | 1 (inactive) |
| COCC(=O)N(c1c(C)cccc1C)C(C)C(=O)OC (configuration not stated) | 0.957 | 1.02 | 1.04 | 1.02 | 0.965 (inactive) | 0.98 (inactive) | 0.983 (inactive) | 1.04 (inactive) | 1 (inactive) | 1.01 (inactive) | 1.01 (inactive) | 0.983 (inactive) |
| CN(C)C(=O)Oc1ccc[n+](C)c1 [Pyridostigmine iodide] | 1.02 | 0.975 | 1 | 0.901 | 1.05 (inactive) | 0.975 (inactive) | 1.01 (inactive) | 0.993 (inactive) | 0.98 (inactive) | 1.01 (inactive) | 1.03 (inactive) | 1.02 (inactive) |
| CCC(C)(c1ccc(O)cc1)c1ccc(O)cc1 [Bisphenol B] | 1.05 | 1.04 | 0.977 | 1.02 | 1.06 (inactive) | 1.04 (inactive) | 0.962 (inactive) | 0.976 (inactive) | 0.994 (inactive) | 1 (inactive) | 0.98 (inactive) | 0.974 (inactive) |
| CCC(C)(C)C(=O)OC1=C(c2ccc(Cl)cc2Cl)C(=O)OC12CCCCC2 | 1.09 | 1.08 | 1.01 | 1.05 | 0.967 (inactive) | 1.05 (inactive) | 1.03 (inactive) | 1.02 (inactive) | 0.996 (inactive) | 0.997 (inactive) | 1.03 (inactive) | 1.05 (inactive) |
| O=C(Nc1ccccc1-c1ccc(Cl)cc1)c1cccnc1Cl | 0.923 | 1.02 | 0.996 | 0.965 | 0.953 (inactive) | 0.954 (inactive) | 0.949 (inactive) | 1 (inactive) | 0.985 (inactive) | 0.979 (inactive) | 0.999 (inactive) | 0.916 (inactive) |
| C#CCN(C)[C@H](C)Cc1ccccc1 [Selegiline hydrochloride] | 0.986 | 1.05 | 1.02 | 0.963 | 0.982 (inactive) | 1.11 (inactive) | 1.05 (inactive) | 1.07 (inactive) | 0.975 (inactive) | 1.03 (inactive) | 1.01 (inactive) | 1.06 (inactive) |
| CCc1cc(C)cc(CC)c1-c1c(OC(=O)C(C)(C)C)n2n(c1=O)CCOCC2 | 0.933 | 1.05 | 0.985 | 0.919 | 0.979 (inactive) | 1.11 (inactive) | 0.99 (inactive) | 1.02 (inactive) | 1.01 (inactive) | 1.05 (inactive) | 0.994 (inactive) | 0.985 (inactive) |
| CC(C)(C)C(O)(CCc1ccc(Cl)cc1)Cn1cncn1 (configuration not stated) | 0.978 | 1.03 | 1.01 | 1.02 | 0.981 (inactive) | 1.24 (inactive) | 1.07 (inactive) | 0.998 (inactive) | 1.03 (inactive) | 1.01 (inactive) | 1.03 (inactive) | 1.15 (inactive) |
| CCc1cccc(C)c1N(C(=O)CCl)[C@@H](C)COC | 1.01 | 1.01 | 0.995 | 0.912 | 1.01 (inactive) | 1.07 (inactive) | 1.01 (inactive) | 1.02 (inactive) | 0.999 (inactive) | 0.998 (inactive) | 0.997 (inactive) | 1.04 (inactive) |
| CCN(CC)c1nc(C)cc(OP(=S)(OC)OC)n1 | 1.04 | 1.01 | 0.98 | 1.13 | 1.01 (inactive) | 1.06 (inactive) | 1.06 (inactive) | 1.02 (inactive) | 0.969 (inactive) | 0.901 (inactive) | 1 (inactive) | 1.05 (inactive) |
| CCCCCC[C@H]1C(=O)O[C@H](C)[C@H](NC(=O)c2cccc(NC=O)c2O)C(=O)O[C@@H](C)[C@@H]1OC(=O)CC(C)C [Antimycin A] | 1.09 | 1.03 | 1.02 | 1.15 | 0.994 (inactive) | 0.974 (inactive) | 1.04 (inactive) | 0.99 (inactive) | 0.98 (inactive) | 1.03 (inactive) | 1.01 (inactive) | 0.975 (inactive) |
| O=C(O)CNCP(=O)(O)O | 0.851 | 1.02 | 0.976 | 0.965 | 1.03 (inactive) | 0.931 (inactive) | 0.98 (inactive) | 0.961 (inactive) | 1.02 (inactive) | 0.991 (inactive) | 1.03 (inactive) | 0.966 (inactive) |
| C[C@]12CCC(=O)C=C1CC[C@@H]1[C@@H]2C(=O)C[C@]2(C)C(=O)CC[C@@H]12 [Adrenosterone] | 1.1 | 1.04 | 1.01 | 1 | 0.94 (inactive) | 1.02 (inactive) | 1.07 (inactive) | 1.09 (inactive) | 0.998 (inactive) | 1.01 (inactive) | 1.02 (inactive) | 1.07 (inactive) |
| CC(C)c1c(CN(C)C(C)Cc2ccccc2)n(C)n(-c2ccccc2)c1=O (configuration not stated) [Famprofazone] | 1.02 | 1.15 | 1.06 | 1.05 | 0.986 (inactive) | 0.954 (inactive) | 1.06 (inactive) | 1.03 (inactive) | 1.02 (inactive) | 0.998 (inactive) | 1.01 (inactive) | 1.02 (inactive) |

— the supplement of paper PMC12494721
